{"source": "ChEMBL document CHEMBL3988442", "about": "“University of Dundee, Small-Polar-MMV Screening Library” (2021)", "note": "The whole screen tested about 48,000 compounds, of which about 13,000 (27%) showed an effect of 50% or more. The list shows a part of the results.", "data": [{"tested_on": "Wolbachia pipientis", "assay": "Anti-Wolbachia Cell-Based Screen", "assay_type": "functional", "parameters": "scale not given: in the data most compounds retested in dose-response had high values", "settings": "5 µM", "units": {"Percent Effect": "%"}, "values": [{"smiles": "Cc1nccc(-c2cccc(NCC(=O)N3CCc4sccc4C3)c2)n1", "Percent Effect": -3.121}, {"smiles": "CC(C(=O)N1CCCC1)N1CCC(c2nccn2Cc2cscn2)CC1", "note": "(stereo not given)", "Percent Effect": 9.079}, {"smiles": "CN1CCN(C(=O)NCCc2ccc(F)cc2)[C@H]2CS(=O)(=O)C[C@H]21", "Percent Effect": 8.781}, {"smiles": "C[C@@H]1CN(C(=O)C2(Cn3cccn3)CC2)C[C@@]1(O)C1CCC1", "Percent Effect": 109.7}, {"smiles": "Cc1noc(C2CN(S(=O)(=O)C3CC3)Cc3ccnn3C2)n1", "note": "(stereo not given)", "Percent Effect": -3.92}, {"smiles": "CCN1CCn2c(-c3cccc(F)c3)cnc2C12CCN(C(C)=O)CC2.O=C(O)C(F)(F)F", "Percent Effect": 112.1}, {"smiles": "Cc1ccc(CN2CCn3c(COc4cccnc4)cnc3C2C)o1.O=C(O)C(F)(F)F.O=C(O)C(F)(F)F", "note": "(stereo not given)", "Percent Effect": 105.5}, {"smiles": "CCNC(=O)NC(=O)CSC(C)c1c(F)cccc1F", "note": "(stereo not given)", "Percent Effect": 4.576}, {"smiles": "O=C(O)C(F)(F)F.c1cnc(N2CCO[C@H]3[C@H](OCC4CCOCC4)CC[C@@H]32)nc1", "Percent Effect": 109.2}, {"smiles": "CN(C)CCOc1ccc(CNC(=O)c2cccc3[nH]ncc23)cc1", "Percent Effect": -2.455}, {"smiles": "Fc1ccc(-c2c[nH]c([C@@H]3COCCN3)n2)cc1", "Percent Effect": -3.188}, {"smiles": "NC(=O)c1ccc(OCC(=O)N2CCCC(n3cccn3)C2)cc1", "note": "(stereo not given)", "Percent Effect": -3.222}, {"smiles": "NC(=O)NC(=O)Cn1ccc2sccc2c1=O", "Percent Effect": -7.139}, {"smiles": "CCN1CCN(S(=O)(=O)c2cc(Cl)c(Cl)cc2C)CC1", "Percent Effect": 4.693}, {"smiles": "CNC(=O)C1CN(C)CCN1c1nc(C)cc(C)n1", "note": "(stereo not given)", "Percent Effect": 94.41}, {"smiles": "CC(=O)N1CCC2(CC1)CC(NS(C)(=O)=O)c1ccccc1O2", "note": "(stereo not given)", "Percent Effect": 119.8}, {"smiles": "O=C(Nc1cncc(Br)c1O)c1ccon1", "Percent Effect": -9.076}, {"smiles": "CSCCC1c2nc[nH]c2CCN1Cc1cc(Cl)ccc1O", "note": "(stereo not given)", "Percent Effect": -0.8881}, {"smiles": "Cc1ccc(C(=O)N2C[C@@H](NS(C)(=O)=O)[C@H](C(C)C)C2)cc1O", "Percent Effect": 5.531}, {"smiles": "Cn1c(C2CCCCN2C(=O)CN2CCCC2=O)nc2ccccc21", "note": "(stereo not given)", "Percent Effect": 3.336}, {"smiles": "CCOCCCC(=O)NCC(c1ccccc1)N1CCc2sccc2C1", "note": "(stereo not given)", "Percent Effect": 0.7933}, {"smiles": "COCCN(C)C[C@@H]1CN(C(=O)c2ccc3c(c2)OCO3)C[C@@H]1CO", "Percent Effect": 100.3}, {"smiles": "OCCCN1CCc2onc(C(c3ccccc3)c3ccccc3)c2C1", "Percent Effect": 6.435}, {"smiles": "CNC(=O)N1CCC(NC(=O)c2cnn(C)c2)CC1", "Percent Effect": 87.43}, {"smiles": "Cc1n[nH]cc1CNC(=O)[C@H]1CCCCN1C(=O)OC(C)(C)C", "Percent Effect": -12.93}, {"smiles": "Cc1ccc(CN(C)C(=O)CN2CCCCC2Cn2cncn2)cc1", "note": "(stereo not given)", "Percent Effect": -11.49}, {"smiles": "NC(=O)C1(CCCc2ccccn2)CCCN(Cc2ccncc2)C1", "note": "(stereo not given)", "Percent Effect": 119.7}, {"smiles": "CC(C)c1cc(C(=O)N2CCNCC2C(=O)NCc2ccncc2)on1", "note": "(stereo not given)", "Percent Effect": -12.97}, {"smiles": "COC(=O)CCC(=O)N1CCc2nc(C(=O)N3CCCCC3)sc2CC1", "Percent Effect": -23.17}, {"smiles": "Cc1nnc(N2CCOC(Cn3cccn3)C2)c(C#N)c1C", "note": "(stereo not given)", "Percent Effect": -2.698}, {"smiles": "CS(=O)(=O)N1CCO[C@@H]2CN(C(=O)c3ccnnc3)C[C@@H]2C1", "Percent Effect": 110.1}, {"smiles": "O=C(O)c1ccccc1-c1ccc(CN2CCC(CO)C2)cc1", "note": "(stereo not given)", "Percent Effect": 100.7}, {"smiles": "CCn1ccc(C(=O)N2CCCN(Cc3ccccc3F)CC2)cc1=O", "Percent Effect": -3.557}, {"smiles": "CCn1nc2c(cc1=O)CN(Cc1cc(C)on1)CC2", "Percent Effect": 0.747}, {"smiles": "Cc1noc([C@H]2C[C@H]3OCC[C@H]3N(S(=O)(=O)C3CC3)C2)n1", "Percent Effect": 5.212}, {"smiles": "O=C1NCCCCC1NC(=O)C1(c2cccc(Cl)c2)CC1", "note": "(stereo not given)", "Percent Effect": -14.19}, {"smiles": "CCN1CCN(C[C@H]2CC[C@@H](Cc3ccc4c(c3)OCO4)O2)CC1", "Percent Effect": 15.13}, {"smiles": "CCc1c(C(=O)N2CCOC(C)(C)C2)cnn1-c1ccccn1", "Percent Effect": 19.62}, {"smiles": "O[C@@H]1CCN(c2ccc3c(Cl)ccnc3c2F)C1", "Percent Effect": -13.88}, {"smiles": "CCN(CC)Cc1cnc2n1CCN(C1CCOC1)CC2", "note": "(stereo not given)", "Percent Effect": -1.376}, {"smiles": "O=C(c1cc[nH]n1)N1CCc2ccc(S(=O)(=O)N3CCOCC3)cc2C1", "Percent Effect": 111.1}, {"smiles": "O=C(C1CCCO1)N1CC[C@@H]2CN(Cc3ccccc3)S(=O)(=O)[C@@H]2CC1", "note": "(stereo not given in full)", "Percent Effect": -10.05}, {"smiles": "CN1CCCC2(CCN(c3cccc(C(F)(F)F)n3)C2)C1=O", "note": "(stereo not given)", "Percent Effect": -13.28}, {"smiles": "Cc1cc(NCCS(C)(=O)=O)nc2ccccc12", "Percent Effect": 2.58}, {"smiles": "CC(C)NC(=O)CN(C1CC1)C(C)C1CC1", "note": "(stereo not given)", "Percent Effect": -3.628}, {"smiles": "CCCN(CCc1ccccn1)C(=O)Cn1cc(C)cn1", "Percent Effect": 98.5}, {"smiles": "CCc1n[nH]c(C(=O)N2CCC3(CCCN(CCOC)C3=O)C2)c1C", "note": "(stereo not given)", "Percent Effect": 116.4}, {"smiles": "CCc1nnc(C2Cc3ccccc3CN2Cc2cc(C)no2)o1", "note": "(stereo not given)", "Percent Effect": -1.172}, {"smiles": "Cc1n[nH]c(C2CN(C(=O)c3ccc4c(c3)CCCC4)CCO2)n1", "note": "(stereo not given)", "Percent Effect": -29.36}, {"smiles": "Cc1cc(-c2nn(C)c(Cl)c2CN2CCOC(C(=O)O)C2)no1", "note": "(stereo not given)", "Percent Effect": -7.215}, {"smiles": "CCOCCC(=O)N1CCCN(c2ccccc2C)CC1", "Percent Effect": 0.9002}, {"smiles": "CC(C)Cn1cc(NC(=O)c2cccc(N(C)C)c2)cn1", "Percent Effect": -6.196}, {"smiles": "O=C(O)C(F)(F)F.O=C(O)C(F)(F)F.O=C1COC2(CCN(Cc3cccnc3)CC2)CN1c1ccccc1", "Percent Effect": 95.43}, {"smiles": "O=C(c1cccs1)N1CCCn2cnc(COCC3CC3)c2C1", "Percent Effect": 6.591}, {"smiles": "CN(C)C(=O)COCc1cncc2c1CCN(Cc1cnn(C)c1)C2.O=C(O)C(F)(F)F.O=C(O)C(F)(F)F", "Percent Effect": -8.97}, {"smiles": "COC(=O)CCNC(=O)c1ccc(OCc2ccccc2)nc1", "Percent Effect": 0.7688}, {"smiles": "CCCN1C[C@H]2CC[C@@H]1CN(Cc1ccc(-n3cccn3)cc1)C2", "Percent Effect": 12.23}, {"smiles": "O=C1NCCN(CC2CC2)C12CCN(Cc1ccco1)CC2", "Percent Effect": -5.362}, {"smiles": "COCCCN(Cc1ccncc1)c1cc(C)ncn1", "Percent Effect": 0.1133}, {"smiles": "Cc1noc(CN(C)Cc2cnc(N3CCOCC3)nc2)n1", "Percent Effect": -9.212}, {"smiles": "CC(C)N(C)[C@@H]1CCN(Cc2ccco2)[C@H]1Cc1ccccc1", "Percent Effect": 2.864}, {"smiles": "COCCC1(CO)CCCN(Cc2ccc(C(F)(F)F)nc2)C1", "note": "(stereo not given)", "Percent Effect": 4.896}, {"smiles": "CC(C)c1nc(C2CCCN(C(=O)c3ccc4c(c3)OCO4)C2)no1", "note": "(stereo not given)", "Percent Effect": 127.5}, {"smiles": "Cc1cccnc1NCCNC(=O)C1CCN(C(=O)N(C)C)CC1", "Percent Effect": -7.872}, {"smiles": "COc1cccc([S+]([O-])CC(=O)NCc2cc(F)cc(F)c2)c1", "note": "(stereo not given)", "Percent Effect": -14.98}]}]}
